Bioassay records from PubChem.
In the library only some 2.4% were active in any assay of this set; here they are far more common.
D2 PAM-1 – D2 dopamine receptor (human) potentiation; AID 485347; P14416; potentiation, % at 10 µM; 340,000 compounds, 0.34% hits; HEK293 T-REx D2, calcium flux, EC20 dopamine potentiation;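 active = potentiation over 3 SD above the plate norm, cut at about 30% in these data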; also: 0% is about no effect
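Tetracycline-induced Hek293 Trex D2 cells, force-coupled to calcium, loaded with no-wash calcium dye. Compound added with 180 s kinetic read for agonism, then EC20 dopamine and a further 180 s read for potentiation.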
D2 ag-1 – activates the human D2 dopamine receptor; P14416; DiscoveRx PathHunter D2 beta-arrestin, luminescence, 90 min; 100% = 57 uM dopamine signal; activation, % (test concentration not listed); 360,000 compounds, 0.084% hits; AID 624465; in the data active = activation above about 40%; inconclusive = between about 15% and that limit
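Agonist mode: compounds alone added to overnight-plated D2 PathHunter cells for 90 min at 37 C, with 57 uM final dopamine (EC100) defining full response. Beta-arrestin recruitment detected by chemiluminescent reagent, read after 1 h at ambient temperature.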
D2 ag-2 – D2 dopamine receptor (human) agonism. P14416. HEK293 T-REx D2 cells, calcium flux agonist mode. activation, % at 2 µM. 340,000 compounds, 0.53% hits. AID 485358;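 active = activation over 3 SD above normal in the single-dose calcium agonist read, cut at about 30% in these data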; also: 0% is about no effect
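Agonism is scored from calcium flux in a force-coupled, inducible HEK293 cell line expressing D2, read kinetically for 180 s after compound addition against dopamine controls.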
D2 antagonist – antagonizes the human D2 dopamine receptor. P14416. HEK293 TREx D2 cells, calcium flux, dopamine EC80. inhibition, % at 10 µM. 340,000 compounds, 2% hits; in the data active = inhibition above about 30%; inactive = below that, where a call was filed; also: 0% is about no effect
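Calcium mobilization kinetics were recorded at 1 s intervals in tetracycline-induced HEK293 T-REx D2 cells, first for 180 s after compound addition and then 180 s after EC80 dopamine.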
D2 PAM-2 – positive allosteric modulators of human D2 dopamine receptor | P14416 | potentiation, % (test concentration not listed) | 360,000 compounds, 0.23% hits | DiscoveRx D2 beta-arrestin cells, luminescence, 90 min; 100% = 57 uM dopamine signal; in the data active = potentiation above about 50%; inconclusive = mostly about 30% to 49%
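PathHunter beta-arrestin assay in DiscoveRx D2 cells. Compounds were added with an EC20 of dopamine (50 nM final) for 90 min at 37 deg C. Luminescence was read 1 h after detection reagent, with 57 uM dopamine as the EC100 control.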
D3 arrestin ag – D3 receptor agonism confirmed, beta-arrestin readout | shares compounds with D2 ag-2 | DiscoveRx D3 beta-arrestin cells, luminescence, 90 min | Potency, µM (highest dose often 76.9 µM), for inactives: top-dose activation, actives largely listed as activators | 2,300 compounds, 4% hits;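 also: potency is read from the fitted curve at half-maximal effect; 100% = dopamine control response; nearly all actives have a fitted effect of over 70% in size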
Target sequence (P35462 whole entry, looked up): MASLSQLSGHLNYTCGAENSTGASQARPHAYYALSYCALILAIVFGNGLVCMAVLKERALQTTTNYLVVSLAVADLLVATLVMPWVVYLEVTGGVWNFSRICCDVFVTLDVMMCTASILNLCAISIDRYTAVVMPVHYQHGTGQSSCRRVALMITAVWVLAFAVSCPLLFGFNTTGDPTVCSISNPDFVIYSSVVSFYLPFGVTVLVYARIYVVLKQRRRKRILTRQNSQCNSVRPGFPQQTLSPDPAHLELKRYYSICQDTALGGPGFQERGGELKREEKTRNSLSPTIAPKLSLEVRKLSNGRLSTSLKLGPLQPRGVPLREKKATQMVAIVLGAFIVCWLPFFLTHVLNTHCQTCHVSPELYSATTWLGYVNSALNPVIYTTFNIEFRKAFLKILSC
D2 ag-3 – counter-screen for D3 agonists: human D2 dopamine receptor agonism; shares compounds with D2 ag-2; DiscoveRx PathHunter D2 beta-arrestin, luminescence, 90 min; response scale: percent relative to full dopamine signal; Potency, µM (highest dose often 76.9 µM), for inactives: top-dose activation, actives largely listed as activators; 2,300 compounds, 5.9% hits; also: potency is read from the fitted curve at half-maximal effect; % of control where 0% means no effect; nearly all actives have a fitted effect of over 70% in size
Numbers without * were called inactive. Unless noted, calls follow the shape of the dose curve; as a rule, active = well fitted activation curve with a large enough effect; inconclusive = small, poorly fitted or top-dose-only effect; inactive = flat fitted curve, though single readings scatter.

Results for CCc1cc2ccc(C)cc2nc1SCC(=O)Nc1cc(C)on1 ?
D2 PAM-1: 3; D2 ag-1: -1; D2 ag-2: 0; D2 antagonist: -7; D2 PAM-2: 0

What do the screens show for `Cc1ccc(C)c(NS(=O)(=O)c2ccc(-c3ccc(=O)[nH]n3)o2)c1`?
D2 PAM-1: -9; D2 ag-1: 8; D2 ag-2: 44*; D2 antagonist: 6; D2 PAM-2: 2; D3 arrestin ag: -1%; D2 ag-3: 22%

What do the screens show for `O=C(CN1CCc2ccccc2C1)NC1CCCC1`?
D2 PAM-1: 9; D2 ag-1: 1; D2 ag-2: -2; D2 antagonist: 14; D2 PAM-2: -8; D3 arrestin ag: 2%; D2 ag-3: 4%

Results for O=C1C2CCCN2C(=O)N1CCCN1CCN(c2cccc(Cl)c2)CC1 (stereo unspecified) ?
D2 PAM-1: -29; D2 ag-1: 2; D2 ag-2: 26; D2 antagonist: 31*; D2 PAM-2: -24; D3 arrestin ag: -13%; D2 ag-3: 0%

How did Cc1cc(C)c2c(n1)nn1c(NCCCN3CCOCC3)cc(C)nc21 do in these assays?
D2 ag-1: -3; D2 PAM-2: -12

How did Cn1c(=O)c2[nH]c(N3CCN(c4ccccn4)CC3)nc2n(C)c1=O do in these assays?
D2 PAM-1: 4; D2 ag-2: 3; D2 antagonist: 7; D3 arrestin ag: -2%; D2 ag-3: 2%

How did CCOc1ccc(NC(=O)CCN2CCN(c3ccccc3)CC2)cc1 do in these assays?
D2 PAM-1: -29; D2 ag-1: inconclusive; D2 ag-2: 98*; D2 antagonist: 83*; D2 PAM-2: -8; D3 arrestin ag: inconclusive; D2 ag-3: inconclusive

Results for CCCC(=O)Nc1ccc(OCC(=O)OC)cc1 ?
D2 PAM-1: -2; D2 ag-1: 1; D2 ag-2: 1; D2 antagonist: 16; D2 PAM-2: -8

How did COc1ccc2[nH]cc(C3N4CC5(C)CN3CC(C)(C4)C5=O)c2c1 (stereo unspecified) do in these assays?
D2 PAM-1: -14; D2 ag-1: 0; D2 ag-2: 58*; D2 antagonist: -22; D2 PAM-2: -3; D3 arrestin ag: 3%; D2 ag-3: -2%

Results for O=C(CN1CCN(C(=O)c2ccco2)CC1)Nc1cccc(S(=O)(=O)N2CCCC2)c1 ?
D2 PAM-1: 2; D2 ag-1: 6; D2 ag-2: 30; D2 antagonist: 13; D2 PAM-2: 3; D3 arrestin ag: 17%; D2 ag-3: 17%

How did O=CNc1ccccc1 do in these assays?
D2 PAM-1: -8; D2 ag-1: 2; D2 ag-2: 0; D2 antagonist: -8; D2 PAM-2: -14; D3 arrestin ag: -4%; D2 ag-3: -2%

Results for CC(C)(C)NC(=O)c1cc2c(ccc3ccccc32)oc1=O ?
D2 ag-1: 12; D2 PAM-2: 1; D3 arrestin ag: inconclusive; D2 ag-3: 9%

How did CC(C)N(C(=O)[C@H]1C[C@H](CC(=O)NCCN2CCOCC2)C(=O)N2CCc3c([nH]c4ccc(Cl)cc34)[C@]12C)C(C)C do in these assays?
D2 ag-1: -4; D2 PAM-2: -8

What do the screens show for `CCNc1nc(C#N)nc2c1ncn2-c1cc(F)cc(F)c1`?
D2 PAM-1: 7; D2 ag-2: 0; D2 antagonist: 12; D3 arrestin ag: -5%; D2 ag-3: -1%

How did O=C(c1ccco1)N1CCN(Cc2cccc(F)c2)CC1 do in these assays?
D2 PAM-1: -24; D2 ag-1: 60*; D2 ag-2: 88*; D2 antagonist: 84*; D2 PAM-2: 23; D3 arrestin ag: inconclusive; D2 ag-3: 20µM*

What do the screens show for `O=C(c1ccco1)N1CCN(Cc2cccnc2)CC1`?
D2 PAM-1: -14; D2 ag-1: inconclusive; D2 ag-2: 70*; D2 antagonist: 31*; D2 PAM-2: 16; D3 arrestin ag: inconclusive; D2 ag-3: inconclusive

What do the screens show for `CN(C)S(=O)(=O)c1cccc(NC(=O)CSc2ncnc3ccccc23)c1`?
D2 ag-1: 13; D2 PAM-2: 5; D3 arrestin ag: inconclusive; D2 ag-3: inconclusive
